According to PubChem BioAssay (Tox21):
Results filed as inconclusive are left out. Some structures have more than one record in an assay (separate samples or runs), and their calls can disagree. Active and inactive are the calls of the source. Calls come from the whole dose curve; as a rule, active = well fitted cell-killing curve with a large enough effect in the repeat runs; inconclusive = weak or mixed curves, or effect the other way; inactive = flat fitted curve, though single readings scatter.

experiment: qHTS RealTime-Glo MT Cell Viability Assay in HEK293 cells - 24 hour (AID 1224886); settings: RealTime-Glo luminescence; series mostly up to 76.8 µM; activity change, negative = cytotoxicity: at the top concentration; note: nearly all actives have a fitted effect of over 50% in size; for activity change, negative = cytotoxicity: top concentration of the series differs between compounds
How it was run: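 HEK293 cells seeded with NanoLuc/prosubstrate reagent, rested 5 h at 37 C, then dosed and kept at 37 C up to 40 h. Nonlytic real-time luminescence from viable cells read at 0, 8, 16, 24, 32 and 40 h.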
% is set by controls: 0 for no effect and ±100 for the full control effect; potency is the fitted concentration of half-maximal effect.

SMILES | activity change, negative = cytotoxicity | Potency
CCOc1ncc(F)c(=O)[nH]1 | -2.03% [at 35.3 µM] (inactive) | 
CC(O)Cn1cnc2c1c(=O)n(C)c(=O)n2C (stereo not drawn) | -1.88% [at 35.3 µM] (inactive) | 
CCCCCCCC/C=C/C(=O)O | 9.5% [at 35.3 µM] (inactive) | 
CCN(CC)CCOc1ccccc1C(=O)CCc1ccccc1 |  | 10.7 µM (active)
Nc1ccn([C@H]2CS[C@@H](CO)O2)c(=O)n1 | -2.96% (inactive) | 
O=C(O)CCCc1c[nH]c2ccccc12 | -6.66% (inactive) | 
CNc1c2c(nn1C)CCCC2 | -2% [at 35.3 µM] (inactive) | 
CCNc1nc(N)nc(Cl)n1 | 6.34% (inactive) | 
CCCOC(=O)c1c(Cl)c(Cl)c(Cl)c(Cl)c1C(=O)OCCC | 2.51% (inactive) | 
CN=C(N)NC(=O)Nc1c(C)cccc1C | 10.1% [at 35.3 µM] (inactive) | 
O=S(=O)(O)CO | -1.25% (inactive) | 
CC(=O)OC(C)C[N+](C)(C)C (stereo not drawn) | -2.95% [at 35.3 µM] (inactive) | 
CCC(CO)(CO)CO | 3.5% (inactive) | 
CSSc1ccoc1C | 1.76% (inactive) | 
O=CNNC=O | 11.8% (inactive) | 
CC(C)N=C=NC(C)C | 2.55% (inactive) | 
CC(=O)N[C@@H](Cc1ccc(O)cc1)C(=O)O | 4.95% [at 35.3 µM] (inactive) | 
CC(=O)Oc1cccc(O)c1 | 4.28% [at 35.3 µM] (inactive) | 
CC(C)(C(=O)c1cccnc1)c1cccnc1 | 1.69% [at 35.3 µM] (inactive) | 

SMILES | activity change, negative = cytotoxicity | Potency
C=CC(=O)NC(C)C | 7.65% (inactive) | 
COc1cc(OC)c2ccc(=O)oc2c1 | -18.4% (inactive) | 
CC(C)C1CCC(C(=O)N[C@H](Cc2ccccc2)C(=O)O)CC1 (stereo partly drawn) | 0.969% [at 35.3 µM] (inactive) | 
CC(C)(O)CCc1ccccc1 | -13.2% (inactive) | 
Nc1nc(-c2ccc([N+](=O)[O-])cc2)cs1 | -12.9% (inactive) | 
Cc1cc(CCC(=O)OCCOCCOCCOC(=O)CCc2cc(C)c(O)c(C(C)(C)C)c2)cc(C(C)(C)C)c1O | 1.11% (inactive) | 
O=C(O)CCS | 8.84% (inactive) | 
COc1ccc2nc(S(=O)Cc3ncc(C)c(OC)c3C)[nH]c2c1 (stereo not drawn) |  | 21.6 µM (active) and inactive
C[C@H](CS)C(=O)N1CCC[C@H]1C(=O)O | 12.3% [at 35.3 µM] (inactive) | 
Cc1ccc(Cl)cc1N | 0.851% (inactive) | 
CN1C(CSCC(F)(F)F)Nc2cc(Cl)c(S(N)(=O)=O)cc2S1(=O)=O (stereo not drawn) |  | 16.9 µM (active)
Cc1cc([N+](=O)[O-])ccc1N | -21.4% (inactive) | 
CC[C@H]1OC(=O)[C@H](C)[C@@H](O[C@H]2C[C@@](C)(OC)[C@@H](O)[C@H](C)O2)[C@H](C)[C@@H](O[C@@H]2O[C@H](C)C[C@H](N(C)C)[C@H]2O)[C@](C)(O)C[C@@H](C)CN(C)[C@H](C)[C@@H](O)[C@]1(C)O | -9.93% [at 35.3 µM] (inactive) | 
CCCCCCCCCCCCCOC(=O)CCSCCC(=O)OCCCCCCCCCCCCC | -2.9% [at 15.8 µM] (inactive) | 
CC(=O)NNC(C)=O | -1.31% (inactive) | 
CC[C@H]1OC(=O)[C@H](C)[C@@H](O[C@H]2C[C@@](C)(OC)[C@@H](O)[C@H](C)O2)[C@H](C)[C@@H](O[C@@H]2O[C@H](C)C[C@H](N(C)C)[C@H]2O)[C@](C)(O)C[C@@H](C)/C(=N\OCOCCOC)[C@H](C)[C@@H](O)[C@]1(C)O | -15.2% [at 35.3 µM] (inactive) | 
CNC1CCCN(c2c(F)cc3c(=O)c(C(=O)O)cn(C4CC4)c3c2OC)C1 (stereo not drawn) | -2.36% [at 35.3 µM] (inactive) | 
Cc1ccc(NC(=O)N(C)C)cc1NC(=O)N(C)C | -1.81% (inactive) | 
CC[C@@H](CO)NCCN[C@@H](CC)CO | 4.68% [at 35.3 µM] (inactive) | 
